# Most compounds without a hit are left out; they make up all but 6.7% or so of the library.
# Pf Dd2 inh: P. falciparum Dd2 growth inhibitors, primary screen, SYBR Green fluorescence, single dose replicates. 94,000 compounds, 2.3% hits. 72 h; active compounds read low. activity change, % at 10 µM; in the data active = activity change below about -80%; inconclusive = no clear call, values can overlap the other calls
# T cruzi growth-1: T. cruzi intracellular proliferation inhibitors, primary screen, cell-based, beta-gal Tulahuen parasites, NIH3T3 host, luminescence. inhibition, % at 8.34 µM. T. cruzi beta-gal in NIH3T3, GalScreen luminescence, 90 h. 77,000 compounds, 5.9% hits;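 active = mean inhibition above about 93%, with at least 55% of replicates each passing it, limit read from the data, passing the limit was not always enough; inconclusive = only one of those two conditions holds; inactive = neither condition holds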
# C diff growth: C. difficile growth inhibitors, primary screen, HTS; Clostridium difficile clinical isolate growth, OD600, 24 h; active compounds read low; growth activity, negative = inhibition, % at 16 µg/mL (by protocol); 86,000 compounds, 0.25% hits;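 active = mean growth activity at or below -80% and every replicate also at or below -80%; inconclusive = mean at or below -80% but some replicate above -80%; inactive = mean growth activity above -80%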;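 also: 0% = DMSO wells and -100% = levofloxacin 16 µg/mL wells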
# T cruzi growth-2: T. cruzi intracellular proliferation inhibitors, confirmation, cell-based, NIH3T3 host, beta-gal parasite, luminescence, cherry-pick | inhibition, % at 8.35 µM | 5,600 compounds, 72% hits | AID 651739, 2012 | shares compounds with T cruzi growth-1 | T. cruzi beta-gal in NIH3T3, GalScreen luminescence, 90 h;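 active = mean replicate inhibition above about 95% and at least 55% of replicates individually reaching it, limit read from the data; inconclusive = only one of the two criteria is met; inactive = neither criterion is met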
# T cruzi growth-3: inhibitors of intracellular T. cruzi replication, confirmation, NIH3T3 host cells, beta-gal parasites, cherry-pick, set 2; shares compounds with T cruzi growth-1; T. cruzi beta-gal in NIH3T3, GalScreen luminescence, 90 h; inhibition, % at 2.09 µM; 5,600 compounds, 21% hits; AID 651740, 2012;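 active = mean inhibition above about 95%, with at least 55% of replicates also reaching it, limit read from the data; inconclusive = meets just one of the two conditions; inactive = meets neither condition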;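 also: plate controls were neutral control median for no effect and positive control median for full effect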
# 3T3 cytotox: cytotoxicity in mouse NIH/3T3 fibroblasts, confirmation, cytotoxicity control for T. cruzi proliferation inhibitor project, cell-based, cherry-pick, single point. shares compounds with T cruzi growth-1. NIH/3T3 viability, CellTiter-Glo ATP luminescence, 90 h. cytotoxicity (signal decrease), % at 8.35 µM. 5,600 compounds, 14% hits;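 active = mean signal decrease across replicates above about 35% based on untreated-well scatter, with enough replicates individually passing, limit read from the data; inconclusive = no rule stated though some were filed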;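 also: 0% = median of neutral control wells and 100% = median of positive control wells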
# NIH3T3 tox 2: NIH/3T3 fibroblast cytotoxicity, confirmation, cytotoxicity control, cell-based, cherry-pick, single point, set 2 | NIH/3T3 viability, CellTiter-Glo ATP luminescence, 90 h | 5,600 compounds, 56% hits | AID 651744, 2012 | inhibition, % at 24.9 µM | shares compounds with T cruzi growth-1;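 active = mean loss of cell viability signal at or above a set limit, and enough replicates individually reaching it; inconclusive = meets only the mean limit or only the replicate share; inactive = meets neither condition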;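 also: 0% = median of neutral control wells and 100% = median of positive control wells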
# Starred values were filed as active, the others as inactive; u = inconclusive; x = no result shown.
SMILES,Pf Dd2 inh,T cruzi growth-1,C diff growth,T cruzi growth-2,T cruzi growth-3,3T3 cytotox,NIH3T3 tox 2
C[C@H]1CN([C@@H](C)CO)C(=O)c2cccc(NC(=O)Nc3ccc(F)cc3)c2O[C@H]1CN(C)C,15,x,6,x,x,x,x
C[C@@H]1CN([C@@H](C)CO)C(=O)CCCn2cc(nn2)CO[C@@H]1CN(C)C(=O)Nc1cccc(C(F)(F)F)c1,1,152*,-5,-26,6,12,-3
O=C(C[C@H]1CC[C@@H]2[C@H](COC[C@H](O)CN2C(=O)Nc2ccc(F)cc2)O1)NCCCN1CCOCC1,15,-72,-1,x,x,x,x
CO[C@@H]1CN(C)C(=O)c2ccc(NS(=O)(=O)c3cccc(Cl)c3)cc2OC[C@@H](C)NC[C@H]1C,-9,14,x,x,x,x,x
CCCC#Cc1ccc2c(c1)O[C@@H](CN(C)Cc1ccncc1)[C@H](C)CN([C@@H](C)CO)S2(=O)=O,-87*,121*,15,101*,107*,63*,104*
O=C(C[C@H]1CC[C@H]2[C@@H](COC[C@@H](O)CN2Cc2cccc(C(F)(F)F)c2)O1)NCc1ccc(Cl)cc1,-3,125*,45,92,33,8,87*
O=C(C[C@H]1CC[C@@H]2[C@H](COC[C@@H](O)CN2Cc2nccs2)O1)NCc1ccccc1F,13,-7,1,x,x,x,x
C[C@H](CO)N1C[C@H](C)[C@H](CN(C)Cc2ccc(C(=O)O)cc2)OCCCC[C@H](C)Oc2ccc(NC(=O)Nc3ccccc3)cc2C1=O,22,31,-3,x,x,x,x
N#C[C@H]1[C@@H](c2ccc(C#CC3CC3)cc2)[C@H](CO)N1S(=O)(=O)c1ccccc1,-85*,101*,4,98*,113*,u,53*
CN(C)C(=O)c1ccc(-c2ccc([C@@H]3[C@@H](CO)N4CCCCN(C(=O)C5CCC5)C[C@H]34)cc2)cc1,6,49,-5,x,x,x,x
COc1ccccc1CN1[C@@H]2c3ccc(C4=CCCC4)c(=O)n3C[C@H]1[C@H](CO)[C@H]2C(=O)N(C)C,x,142*,0,74,12,7,38*
Cc1noc(C)c1NC(=O)Nc1ccc2c(c1)C(=O)N(C)[C@@H]1CC[C@H](CC(=O)N[C@@H]3CCN(Cc4ccccc4)C3)O[C@@H]1CO2,-21,27,-9,x,x,x,x
CCCNC(=O)N[C@@H]1C=C[C@@H](CC(=O)NC2CCCCC2)O[C@@H]1CO,1,80,x,x,x,x,x
COc1cc(CN2CC3(CCN(C(=O)Nc4c(C)noc4C)CC3)c3c([nH]c4cc(OC)ccc34)[C@@H]2CO)cc(OC)c1,-30,x,3,x,x,x,x
CCCNC(=O)N1C[C@H](O)COC[C@@H]2O[C@H](CC(=O)NCc3ccc(Cl)c(Cl)c3)CC[C@H]21,20,1,-3,x,x,x,x
Cc1ccc(S(=O)(=O)Nc2ccc3c(c2)C(=O)N([C@@H](C)CO)C[C@@H](C)[C@@H](CN(C)C(=O)Nc2ccc(C(F)(F)F)cc2)OCCCC[C@@H](C)O3)cc1,-40,98*,6,104*,112*,22,13
CN(C)CC(=O)N1CCCCN2[C@H](CO)[C@H](c3ccc(-c4cccnc4)cc3)[C@@H]2C1,-16,64,5,x,x,x,x
O=C(Nc1cccc(F)c1)N1CCCCN2[C@H](CO)[C@H](c3ccc(C#CC4CC4)cc3)[C@H]2C1,-51,102*,67,98*,100*,122*,104*
CCC(=O)N1CC[C@H]2[C@@H]1c1cc(-c3ccc(F)cc3)ccc1N(C)[C@H]2CO,-75,u,2,108*,71,-8,21
COc1ccc(S(=O)(=O)Nc2ccc3c(c2)C(=O)N([C@H](C)CO)C[C@H](C)[C@H](CN(C)Cc2ccccc2)OCCCC[C@@H](C)O3)cc1,26,-31,-6,x,x,x,x
Cc1noc(C)c1S(=O)(=O)Nc1ccc2c(c1)C(=O)N([C@H](C)CO)C[C@H](C)[C@H](CN(C)Cc1ccc(C(=O)O)cc1)OCCCC[C@@H](C)O2,12,19,-7,x,x,x,x
COCC#Cc1cnc2c(c1)C(=O)N([C@@H](C)CO)C[C@H](C)[C@H](CN(C)S(=O)(=O)c1ccccc1)O2,3,3,1,x,x,x,x
C[C@@H]1CCCCO[C@@H](CN(C)Cc2ccccc2)[C@H](C)CN([C@@H](C)CO)C(=O)c2cc(NC(=O)Nc3cccc4ccccc34)ccc2O1,-8,107*,26,103*,104*,6,106*
C[C@@H]1CCCCO[C@H](CN(C)C(=O)c2ccccc2)[C@H](C)CN([C@@H](C)CO)C(=O)c2cc(NC(=O)CCCCCC(=O)Nc3ccccc3N)ccc2O1,-47,99*,-1,107*,103*,5,2
C[C@@H]1CN([C@@H](C)CO)C(=O)c2cc(NC(=O)CCCN(C)C)ccc2O[C@@H](C)CCCCO[C@H]1CN(C)Cc1ccncc1,28,55,4,x,x,x,x
SMILES,Pf Dd2 inh,T cruzi growth-1,C diff growth,T cruzi growth-2,T cruzi growth-3,3T3 cytotox,NIH3T3 tox 2
COc1ccc(NC(=O)Nc2ccc3c(c2)[C@H]2C[C@H](CC(=O)NCCc4ccccc4)O[C@H](CO)[C@H]2O3)cc1,-20,149*,28,109*,73,-20,-30
C[C@@H]1CN([C@@H](C)CO)C(=O)Cc2cc(NC(=O)Nc3ccc(C(F)(F)F)cc3)ccc2O[C@H]1CN(C)Cc1ccc2c(c1)OCO2,-73,93,40,x,x,x,x
C[C@H](CO)N1C[C@H](C)[C@@H](CN(C)Cc2ccc(C(=O)Nc3ccccc3N)cc2)Oc2ccc(NS(C)(=O)=O)cc2CC1=O,-18,62,-2,x,x,x,x
CN(C)C(=O)C[C@@H]1C[C@H]2c3cc(NC(=O)CC4CC4)ccc3O[C@H]2[C@@H](CO)O1,29,-72,x,x,x,x,x
CCCC#Cc1ccc2c(c1)O[C@H](CN(C)Cc1ccncc1)[C@@H](C)CN([C@H](C)CO)S2(=O)=O,-60,118*,5,98*,u,37*,104*
C[C@@H]1CN([C@H](C)CO)S(=O)(=O)c2ccc(Br)cc2O[C@@H]1CN(C)S(=O)(=O)c1ccccc1,2,x,20,x,x,x,x
C[C@@H]1CN([C@@H](C)CO)C(=O)Cc2cc(NC(=O)Cc3cn(C)c4ccccc34)ccc2O[C@@H]1CN(C)Cc1ccccc1,-28,95,-8,x,x,x,x
Cc1ccc(S(=O)(=O)N(C)C[C@H]2Oc3cc(C#CC4CCCC4)ccc3S(=O)(=O)N([C@@H](C)CO)C[C@H]2C)cc1,-59,123*,8,94,111*,22,46*
CO[C@H]1CN(C)C(=O)c2cc(NC(=O)Nc3cc(F)ccc3F)ccc2OC[C@H](C)NC[C@@H]1C,-23,u,x,9,-46,5,23
